Laboratory results as given in PubChem BioAssay.
The source made the active and inactive calls.

Legend:
[1] = small molecules captured by biotinylated probe aFSTL3 – biochemical, small-molecule microarray, fluorescence 635/667, stem cell growth factor project, primary screen (AID 1064); settings: higher = more signal;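 further: measures binding of the biotinylated anti-FSTL3 antibody to printed compounds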
[2] = binders from COS7 lysate, DM2A8 probe, primary screen, torsin A project, cell lysate, small-molecule microarray, fluorescence 635/667 (AID 1065); settings: higher = more signal, COS7 lysate expressing mutant human TOR1A
[3] = small molecules captured by biotinylated probe aFGF2 – biochemical, small-molecule microarray, fluorescence 635/667, stem cell growth factor project, primary screen (AID 1067); settings: higher = more signal;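 further: measures binding of biotinylated aFGF2 protein to printed compounds on slides; z-score merges feature fluorescence and signal-to-noise across triplicate slides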
[4] = small molecules captured by biotinylated probe aFGF10 – biochemical, small-molecule microarray, fluorescence 635/667, stem cell growth factor project, primary screen (AID 1071); settings: higher = more signal;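 further: score merges 667 nm spot intensity and signal to noise from triplicate slides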
[5] = target: Neurogenic locus notch homolog protein 2 (Homo sapiens) (UniProt Q04721); experiment: small molecules binding Notch2 protein – biochemical, small-molecule microarray, 635 nm fluorescence, stem cell growth factors, primary screen (AID 1073); settings: higher = more signal
[6] = target: Pro-neuregulin-1, membrane-bound isoform (Homo sapiens) (UniProt Q02297); experiment: small molecules binding neuregulin-1 protein – biochemical, small-molecule microarray, fluorescence 635/667, psychiatric disease protein project, primary screen (AID 1075); settings: NRG1 binding, 635 nm fluorescence, higher = more signal;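 further: score combines 667 nm spot fluorescence with signal to noise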
[7] = test system: Neuregulin-1 EGF-like domain; experiment: small molecules binding NRG1 EGF domain – biochemical, small-molecule microarray, 635 nm fluorescence, primary screen (AID 1081); settings: higher = more signal;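 further: binding of the protein to compounds printed on small-molecule microarray slides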
[8] = FRG1 expression reporter modulators in myotubes – cell-based, C2C12 myotubes, firefly/Renilla luciferase, luminescence, FRG1 inhibition for FSHD, primary screen (AID 1084); settings: FRG1 promoter luciferase, higher = more signal, called active from +8 up or from −8 down
[9] = small molecules captured by biotinylated probe aFST – biochemical, small-molecule microarray, fluorescence 635/667, stem cell growth factor project, primary screen (AID 1086); settings: higher = more signal;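 further: score merges 667 nm fluorescence with signal-to-noise of each printed compound spot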
[10] = binders of probe aHhip on microarray, primary screen, stem cell growth factor project, biochemical, small-molecule microarray, fluorescence 635/667 (AID 1087); settings: higher = more signal;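 further: score merges spot fluorescence at 667nm with spot signal to noise ratio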
[11] = test system: PRMT1 (protein arginine N-methyltransferase 1); experiment: small molecules binding arginine methyltransferase PRMT1 – biochemical, small-molecule microarray, 635 nm fluorescence, primary screen (AID 1088); settings: higher = more signal;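 further: binding of Prmt1 protein to compounds spotted on small-molecule microarray slides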
[12] = growth effects on S. cerevisiae YJM789 – YJM789 clinical isolate, OD600, 24 h, basal, primary screen (AID 1089); settings: higher = more signal, called active from +8 up or from −8 down;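 further: growth of clinical yeast isolate S. cerevisiae YJM 789 seeded 1000 cells per well; test concentration not given here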
[13] = S. pombe growth modifiers, basal conditions – strain 972, OD600, 24 h, no modulator, primary screen (AID 1090);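 further: basal condition with compound alone and no growth modifier present; test concentration not given here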; settings: S. pombe 972 growth, higher = more signal, called active from +8 up or from −8 down
[14] = budding yeast growth modifiers under rapamycin – strain BY4716, OD600, 96 h, primary screen (AID 1091); further: test concentration not given here; settings: S. cerevisiae BY4716 + rapamycin, higher = more signal, called active from +8 up or from −8 down
[15] = target: Torsin-1A-interacting protein 2 (Homo sapiens) (UniProt Q8NFQ8); experiment: small molecules binding lysate-expressed LULL1 – cell lysate, human LULL1 lysate, 635/667 nm fluorescence, primary screen (AID 1092); settings: small-molecule microarray, hLULL1 lysate binding, 635 nm fluorescence; higher = more signal;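 further: probe is lysate of COS7 cells overexpressing human LULL1; score merges per-feature 667 nm fluorescence with signal-to-noise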
[16] = optical density change of DRC41 E. coli – strain DRC41, OD650, 24 h, E. coli filamentation project, primary screen (AID 1093);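 further: MC1000 strain lacking acrAB efflux and sulA so SOS filamentation is blocked; test concentration not given here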; settings: E. coli DRC41 growth, higher = more signal, called active from +8 up or from −8 down
[17] = probe aLefty2 binding to arrayed compounds – biochemical, biotinylated probe, 635/667 nm fluorescence, primary screen (AID 1094); settings: small-molecule microarray, higher = more signal;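 further: score merges spot fluorescence near 667 nm with spot signal-to-noise ratio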
[18] = test system: Noggin (protein binding on small-molecule microarray); experiment: small molecules binding Noggin protein – biochemical, 635/667 nm fluorescence, primary screen (AID 1095); settings: 635 nm fluorescence, higher = more signal;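 further: score merges 667 nm feature fluorescence with signal to noise over triplicate slides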
[19] = target: Neurogenic locus notch homolog protein 3 (Homo sapiens) (UniProt Q9UM47); experiment: small molecules binding NOTCH3 protein – biochemical, 635/667 nm fluorescence, primary screen (AID 1096); settings: small-molecule microarray, 635 nm fluorescence, higher = more signal
[20] = probe aEGFR binding to arrayed compounds – biochemical, biotinylated probe, 635/667 nm fluorescence, primary screen (AID 1097); settings: small-molecule microarray, higher = more signal;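 further: probe is a biotinylated anti-EGFR antibody binding compounds printed on slides; score combines fluorescence near 667 nm and signal to noise of each spot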

Sequence of Neurogenic locus notch homolog protein 2 (Homo sapiens) (Q04721 whole entry, looked up, canonical isoform): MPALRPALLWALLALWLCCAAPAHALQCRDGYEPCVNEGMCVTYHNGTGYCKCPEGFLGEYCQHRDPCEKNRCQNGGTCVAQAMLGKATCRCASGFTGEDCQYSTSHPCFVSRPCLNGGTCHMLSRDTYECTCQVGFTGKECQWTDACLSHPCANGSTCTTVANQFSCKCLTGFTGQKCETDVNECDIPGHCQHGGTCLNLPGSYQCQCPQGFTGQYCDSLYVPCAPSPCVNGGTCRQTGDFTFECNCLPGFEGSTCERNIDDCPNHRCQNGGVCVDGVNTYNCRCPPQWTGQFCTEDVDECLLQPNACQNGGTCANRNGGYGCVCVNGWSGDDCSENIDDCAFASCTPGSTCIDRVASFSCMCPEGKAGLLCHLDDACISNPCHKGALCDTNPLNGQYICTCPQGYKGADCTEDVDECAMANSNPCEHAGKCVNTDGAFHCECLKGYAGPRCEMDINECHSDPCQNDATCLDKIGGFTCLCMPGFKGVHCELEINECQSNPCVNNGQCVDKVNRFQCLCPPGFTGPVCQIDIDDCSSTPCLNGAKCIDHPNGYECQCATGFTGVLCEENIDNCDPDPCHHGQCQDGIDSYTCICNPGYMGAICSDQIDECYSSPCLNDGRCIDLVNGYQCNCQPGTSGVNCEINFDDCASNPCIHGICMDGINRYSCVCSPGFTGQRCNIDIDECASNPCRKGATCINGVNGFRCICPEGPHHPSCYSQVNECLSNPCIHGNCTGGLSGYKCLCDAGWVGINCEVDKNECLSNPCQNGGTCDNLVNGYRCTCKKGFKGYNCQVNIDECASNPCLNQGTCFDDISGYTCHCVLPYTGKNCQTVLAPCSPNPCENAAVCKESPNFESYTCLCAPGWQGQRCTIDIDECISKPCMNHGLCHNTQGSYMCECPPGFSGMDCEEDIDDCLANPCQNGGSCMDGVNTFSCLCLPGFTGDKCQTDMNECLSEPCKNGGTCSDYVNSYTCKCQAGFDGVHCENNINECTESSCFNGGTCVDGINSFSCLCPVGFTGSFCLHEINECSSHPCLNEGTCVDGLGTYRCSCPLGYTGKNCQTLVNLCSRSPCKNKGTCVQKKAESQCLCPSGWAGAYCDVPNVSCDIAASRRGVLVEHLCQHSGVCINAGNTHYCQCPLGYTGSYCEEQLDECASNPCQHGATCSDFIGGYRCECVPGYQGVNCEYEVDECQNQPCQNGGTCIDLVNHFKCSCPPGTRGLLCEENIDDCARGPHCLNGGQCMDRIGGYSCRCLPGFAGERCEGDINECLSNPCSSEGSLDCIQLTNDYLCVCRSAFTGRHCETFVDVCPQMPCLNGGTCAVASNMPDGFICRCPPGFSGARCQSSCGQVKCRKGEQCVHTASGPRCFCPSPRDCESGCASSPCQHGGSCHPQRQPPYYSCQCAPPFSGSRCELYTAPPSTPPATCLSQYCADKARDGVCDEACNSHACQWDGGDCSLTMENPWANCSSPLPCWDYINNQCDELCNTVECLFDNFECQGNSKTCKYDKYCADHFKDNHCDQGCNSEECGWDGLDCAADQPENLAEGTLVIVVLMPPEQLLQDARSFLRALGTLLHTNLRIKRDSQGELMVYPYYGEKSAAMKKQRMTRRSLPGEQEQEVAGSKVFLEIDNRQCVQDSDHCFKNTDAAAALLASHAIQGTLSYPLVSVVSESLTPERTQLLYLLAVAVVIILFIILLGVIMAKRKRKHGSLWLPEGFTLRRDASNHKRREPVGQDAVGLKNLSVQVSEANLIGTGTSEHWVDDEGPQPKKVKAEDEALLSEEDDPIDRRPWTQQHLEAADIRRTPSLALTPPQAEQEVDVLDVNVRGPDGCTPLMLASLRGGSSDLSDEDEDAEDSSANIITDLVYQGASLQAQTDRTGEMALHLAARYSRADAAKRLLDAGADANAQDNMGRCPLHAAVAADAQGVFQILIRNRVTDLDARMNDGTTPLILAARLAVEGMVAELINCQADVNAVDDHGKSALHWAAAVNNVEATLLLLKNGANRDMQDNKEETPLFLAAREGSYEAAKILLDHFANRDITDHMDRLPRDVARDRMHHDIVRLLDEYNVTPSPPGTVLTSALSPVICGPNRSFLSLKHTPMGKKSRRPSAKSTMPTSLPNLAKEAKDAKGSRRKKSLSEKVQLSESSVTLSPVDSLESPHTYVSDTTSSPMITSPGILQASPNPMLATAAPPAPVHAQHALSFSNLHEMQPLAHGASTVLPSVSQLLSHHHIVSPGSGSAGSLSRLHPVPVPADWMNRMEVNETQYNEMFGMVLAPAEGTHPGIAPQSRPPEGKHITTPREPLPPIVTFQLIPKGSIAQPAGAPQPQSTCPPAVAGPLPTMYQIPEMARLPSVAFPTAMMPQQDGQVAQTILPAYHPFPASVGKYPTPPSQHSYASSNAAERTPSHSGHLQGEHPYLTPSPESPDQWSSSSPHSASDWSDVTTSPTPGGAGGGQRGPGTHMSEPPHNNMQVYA
Sequence of Torsin-1A-interacting protein 2 (Homo sapiens) (Q8NFQ8 whole entry, looked up): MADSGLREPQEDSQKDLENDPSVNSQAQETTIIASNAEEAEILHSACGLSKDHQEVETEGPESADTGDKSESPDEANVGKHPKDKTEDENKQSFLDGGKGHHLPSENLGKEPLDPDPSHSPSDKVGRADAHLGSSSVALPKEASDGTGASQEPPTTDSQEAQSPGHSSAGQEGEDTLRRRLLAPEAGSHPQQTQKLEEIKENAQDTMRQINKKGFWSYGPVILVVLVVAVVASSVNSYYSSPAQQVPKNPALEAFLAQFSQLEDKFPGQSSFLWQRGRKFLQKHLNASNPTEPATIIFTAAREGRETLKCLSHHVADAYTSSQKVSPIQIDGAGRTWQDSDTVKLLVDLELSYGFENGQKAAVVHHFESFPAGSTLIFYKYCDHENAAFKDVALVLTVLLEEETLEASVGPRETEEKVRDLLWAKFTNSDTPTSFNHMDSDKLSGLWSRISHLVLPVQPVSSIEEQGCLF
Sequence of Pro-neuregulin-1, membrane-bound isoform (Homo sapiens) (Q02297 whole entry, looked up, the tested form may be a part, canonical isoform): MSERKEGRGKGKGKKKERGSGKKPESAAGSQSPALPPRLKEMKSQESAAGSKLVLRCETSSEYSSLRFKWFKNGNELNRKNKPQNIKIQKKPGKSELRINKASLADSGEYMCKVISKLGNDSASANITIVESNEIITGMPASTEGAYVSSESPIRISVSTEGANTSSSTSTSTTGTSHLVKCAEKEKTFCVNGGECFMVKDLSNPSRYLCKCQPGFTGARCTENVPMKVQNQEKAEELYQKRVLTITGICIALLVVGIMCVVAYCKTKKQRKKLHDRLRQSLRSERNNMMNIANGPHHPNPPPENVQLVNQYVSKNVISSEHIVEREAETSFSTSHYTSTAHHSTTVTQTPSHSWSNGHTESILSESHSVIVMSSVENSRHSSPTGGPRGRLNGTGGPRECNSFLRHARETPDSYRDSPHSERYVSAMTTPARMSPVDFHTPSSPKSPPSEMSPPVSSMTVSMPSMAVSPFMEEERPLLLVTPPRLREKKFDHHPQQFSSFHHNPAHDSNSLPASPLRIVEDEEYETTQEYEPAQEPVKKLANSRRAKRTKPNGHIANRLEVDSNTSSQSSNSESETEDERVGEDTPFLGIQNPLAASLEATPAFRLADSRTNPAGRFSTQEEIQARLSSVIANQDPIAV

O=C1C2C=CC(C(O)C3CCCCC3)N(n3cnnc3)C2C(=O)N1Cc1ccccc1 (stereo not given)
composite z-score [1]: -0.0187
composite z-score [2]: 0.396
composite z-score [3]: 0.0498
composite z-score [4]: 0.792
composite z-score [5]: 0.884
composite z-score [6]: 1.07
composite z-score [7]: 1.3
z-score [8]: 1.11 (inactive)
composite z-score [9]: 1.47
composite z-score [10]: -0.299
composite z-score [11]: 1.51
z-score [12]: -0.509 (inactive)
z-score [13]: 0.266 (inactive)
z-score [14]: -0.98 (inactive)
composite z-score [15]: 3.15
z-score [16]: 0.596 (inactive)
composite z-score [17]: 0.145
composite z-score [18]: 0.915
composite z-score [19]: 1.06
composite z-score [20]: 0.0201

NC(=O)NCC#Cc1ccc2c(c1)[C@]1(C(=O)N2)[C@H](c2ccc(OCCO)cc2)N2[C@H](c3ccccc3)[C@H](c3ccccc3)OC(=O)[C@H]2[C@@H]1C(=O)O
composite z-score [1]: -0.218
composite z-score [2]: 1.36
composite z-score [3]: -0.187
composite z-score [4]: 0.23
composite z-score [5]: -0.459
composite z-score [6]: 1.68
composite z-score [7]: -0.269
z-score [8]: 0.542 (inactive)
composite z-score [9]: 0.0897
composite z-score [10]: -0.374
composite z-score [11]: -0.541
z-score [12]: 0.467 (inactive)
z-score [13]: -0.662 (inactive)
z-score [14]: 0.23 (inactive)
composite z-score [15]: -0.143
z-score [16]: 0.775 (inactive)
composite z-score [17]: -0.139
composite z-score [18]: -0.292
composite z-score [19]: -0.343
composite z-score [20]: -0.209

[N-]=[N+]=NCc1ccccc1[C@@H]1OC(c2ccc(OCCCO)cc2)=N[C@]1(Cc1ccccc1N=[N+]=[N-])C(=O)O
composite z-score [1]: 0.535
composite z-score [2]: 0.326
composite z-score [3]: 0.294
composite z-score [4]: 1.14
composite z-score [5]: 1.55
composite z-score [6]: 1.89
composite z-score [7]: 1.3
z-score [8]: 1.22 (inactive)
composite z-score [9]: 1.28
composite z-score [10]: 0.455
composite z-score [11]: 1.48
z-score [12]: -0.282 (inactive)
z-score [13]: -1.64 (inactive)
z-score [14]: -0.794 (inactive)
composite z-score [15]: 3.13
z-score [16]: -0.0956 (inactive)
composite z-score [17]: 0.515
composite z-score [18]: -0.0626
composite z-score [19]: 1.11
composite z-score [20]: 0.439

C=C(CCCC)/C(=C/C[C@H](OC(C)=O)c1cccc(OCCO)c1)c1cnc2ccccc2c1
composite z-score [1]: 0.243
composite z-score [2]: -0.194
composite z-score [3]: -0.116
composite z-score [4]: 0.0835
composite z-score [5]: 0.16
composite z-score [6]: -0.0759
composite z-score [7]: 0.244
z-score [8]: -0.45 (inactive)
composite z-score [9]: -0.381
composite z-score [10]: -0.0994
composite z-score [11]: 0.12
z-score [12]: 1.94 (inactive)
z-score [13]: 0.924 (inactive)
z-score [14]: 1.32 (inactive)
composite z-score [15]: -0.0488
z-score [16]: 0.442 (inactive)
composite z-score [17]: -0.116
composite z-score [18]: -0.271
composite z-score [19]: 0.0799
composite z-score [20]: -0.169

COCCOC(=O)N1C(=O)[C@@]2(c3cc(C#CCC(C(=O)OC)C(=O)OC)ccc31)[C@H](C(N)=O)[C@H]1C(=O)O[C@H](c3ccccc3)[C@H](c3ccccc3)N1[C@@H]2c1ccc(O)cc1
composite z-score [1]: -0.291
composite z-score [2]: 0.79
composite z-score [3]: 0.015
composite z-score [4]: 1.2
composite z-score [5]: 1.57
composite z-score [6]: 1.6
composite z-score [7]: 1.23
z-score [8]: 3.78 (inactive)
composite z-score [9]: 0.838
composite z-score [10]: 0.0768
composite z-score [11]: 1.54
z-score [12]: 2.77 (inactive)
z-score [13]: 2.65 (inactive)
z-score [14]: 7.43 (inactive)
composite z-score [15]: 2.58
z-score [16]: 0.819 (inactive)
composite z-score [17]: 0.126
composite z-score [18]: 1.12
composite z-score [19]: 1.07
composite z-score [20]: 0.0254

COCCCNC(=O)[C@@]1(CCS(=O)(=O)c2ccccc2)COC(c2ccc(OCCCO)cc2)=N1
composite z-score [1]: 1.79
composite z-score [2]: 1.68
composite z-score [3]: 0.0177
composite z-score [4]: 0.529
composite z-score [5]: 0.874
composite z-score [6]: 2.3
composite z-score [7]: 1.28
z-score [8]: -1.24 (inactive)
composite z-score [9]: 1.1
composite z-score [10]: -0.0296
composite z-score [11]: 1.36
z-score [12]: 0.134 (inactive)
z-score [13]: -0.0454 (inactive)
z-score [14]: -0.403 (inactive)
composite z-score [15]: 3.67
z-score [16]: 1.52 (inactive)
composite z-score [17]: 0.472
composite z-score [18]: 0.878
composite z-score [19]: 0.56
composite z-score [20]: 0.195

COC(=O)[C@@]1(Cc2ccc(OC)cc2)[C@H]2c3cc(C(=O)N4CCCC4)n(Cc4ccc(C(F)(F)F)nc4)c3C[C@H]2CN1C(=O)c1ccccc1
composite z-score [1]: 0.308
composite z-score [2]: 0.374
composite z-score [3]: -0.102
composite z-score [4]: 0.999
composite z-score [5]: 1.21
composite z-score [6]: 1.66
composite z-score [7]: 1.24
z-score [8]: 0.491 (inactive)
composite z-score [9]: -0.25
composite z-score [10]: 0.388
composite z-score [11]: 0.0861
z-score [12]: -0.361 (inactive)
z-score [13]: -0.138 (inactive)
z-score [14]: -0.707 (inactive)
composite z-score [15]: 1.05
z-score [16]: -1.1 (inactive)
composite z-score [17]: 0.248
composite z-score [18]: 0.113
composite z-score [19]: 0.269
composite z-score [20]: 0.131

COC(=O)C(CC#Cc1ccc2c(c1)[C@]1(C(=O)N2)[C@H](C(=O)N2CCc3cc(OC)c(OC)cc3C2)[C@H]2C(=O)O[C@H](c3ccccc3)[C@H](c3ccccc3)N2[C@@H]1c1ccccc1OCCO)C(=O)OC
composite z-score [1]: -0.385
composite z-score [2]: 1.03
composite z-score [3]: -0.0037
composite z-score [4]: 0.738
composite z-score [5]: 1.15
composite z-score [6]: 1.67
composite z-score [7]: 1.25
z-score [8]: 1.31 (inactive)
composite z-score [9]: 0.529
composite z-score [10]: -0.0346
composite z-score [11]: 1.54
z-score [12]: 2.06 (inactive)
z-score [13]: 1.54 (inactive)
z-score [14]: 3.78 (inactive)
composite z-score [15]: 3.06
z-score [16]: 0.49 (inactive)
composite z-score [17]: -0.0862
composite z-score [18]: 1.36
composite z-score [19]: 1.07
composite z-score [20]: 0.0457

Cc1ccc(S[C@]2(C(=O)NC(C)C)CC(=O)N(C3CCCCC3)[C@@H]2c2ccc(CO)cc2I)cc1
composite z-score [1]: -0.183
composite z-score [2]: 2.15
composite z-score [3]: -0.0257
composite z-score [4]: 0.308
composite z-score [5]: 0.777
composite z-score [6]: 0.897
composite z-score [7]: 1.33
z-score [8]: -4.76 (inactive)
composite z-score [9]: 0.276
composite z-score [10]: -0.399
composite z-score [11]: 1.54
z-score [12]: -1.15 (inactive)
z-score [13]: 0.145 (inactive)
z-score [14]: 2.68 (inactive)
composite z-score [15]: 2.84
z-score [16]: -0.317 (inactive)
composite z-score [17]: -0.0977
composite z-score [18]: 0.7
composite z-score [19]: 0.884
composite z-score [20]: 0.0203

CCCCCC1=C2CNC(Cc3ccccc3)(C(=O)OC)C=C2C(C)C1=O (stereo not given)
composite z-score [1]: 1.16
composite z-score [2]: 0.249
composite z-score [3]: -0.0593
composite z-score [4]: 0.279
composite z-score [5]: 0.227
composite z-score [6]: 0.932
composite z-score [7]: 0.446
z-score [8]: 1.53 (inactive)
composite z-score [9]: 0.602
composite z-score [10]: 0.604
composite z-score [11]: -0.488
z-score [12]: 0.194 (inactive)
z-score [13]: -0.331 (inactive)
z-score [14]: 1.2 (inactive)
composite z-score [15]: 2.5
z-score [16]: -0.791 (inactive)
composite z-score [17]: 0.226
composite z-score [18]: -1.49
composite z-score [19]: -0.638
composite z-score [20]: -0.0632
